Screening results (PubChem BioAssay)
In the library only some 3.5% were active in any assay of this set; here they are far more common.
TEAD-YAP inh: TEAD-YAP interaction inhibition, primary screen, TEAD-YAP interaction inhibitor project, luminescence, HEK-TIYL cells; hit rate 1.4% among 640,000; TEAD-Gal4/YAP UAS-luciferase luminescence; inhibition, % at 9.12 µM; in the data active = inhibition above about 32%;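 also: 0% = median of test compound wells and 100% = reference inhibitor wells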
MITF inh: MITF inhibitors, primary screen, biochemical, AlphaScreen, human; Microphthalmia-associated transcription factor (Homo sapiens), O75030; AlphaScreen MITF homodimerization, bead proximity signal; inhibition, % at 2.6 µM; hit rate 0.91% among 650,000; in the data active = inhibition above about 50%;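 also: 0% = vehicle wells with protein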
FBW7 activator: FBW7 E3 ligase activators, primary screen, biochemical, AlphaScreen, human; hit rate 0.13% among 650,000; normalized activity (activation), % at 26.1 µM; F-box/WD repeat-containing protein 7 (Homo sapiens), Q969H0; AlphaScreen FBW7–phospho-cyclin E peptide binding, activator screen; in the data active = normalized activity above about 1.9%;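 also: purified mutant Fbw7 with reduced substrate affinity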
GPR151 activ: activators of human GPR151, primary screen, cell-based, PathHunter beta-arrestin, luminescence. AID 1508602, 2020. hit rate 1% among 650,000. PathHunter beta-arrestin GPR151 cells. activation, % at 11.2 µM; in the data active = activation above about 4.9%;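 also: 0% = median of compound wells and 100% = cells with positive control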
Target sequence (Q8TDV0 whole entry, looked up): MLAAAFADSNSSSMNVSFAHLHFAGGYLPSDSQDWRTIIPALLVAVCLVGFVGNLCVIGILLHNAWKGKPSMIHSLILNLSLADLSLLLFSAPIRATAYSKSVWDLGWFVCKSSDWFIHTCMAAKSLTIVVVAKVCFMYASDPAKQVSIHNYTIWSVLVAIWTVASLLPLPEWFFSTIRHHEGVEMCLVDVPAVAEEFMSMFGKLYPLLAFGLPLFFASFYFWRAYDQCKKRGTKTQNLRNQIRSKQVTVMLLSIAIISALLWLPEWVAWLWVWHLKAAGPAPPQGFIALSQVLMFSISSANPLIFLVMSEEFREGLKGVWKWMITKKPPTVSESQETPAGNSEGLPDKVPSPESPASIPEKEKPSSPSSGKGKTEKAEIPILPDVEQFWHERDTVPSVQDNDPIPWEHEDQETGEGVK
MITF confirm: MITF inhibitors, retest of hits, confirmation, biochemical, AlphaScreen, triplicate; shares compounds with MITF inh; AID 1259372, 2018; inhibition, % at 2.6 µM; hit rate 16% among 4,700; AlphaScreen MITF homodimerization, biotin/His-MITF beads;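 active = inhibition above a cutoff derived from the DMSO control wells, cut at about 28% in these data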;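 also: 0% = MITF dimer wells with DMSO only; inhibitors lower the bead chemiluminescence by keeping MITF from dimerizing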
AS interf DR: AlphaScreen optical interference compounds, dose response, counter-screen, biochemical, HTS | shares compounds with MITF inh | hit rate 6% among 480 | AlphaScreen optical interference counterscreen, cell-free | AID 1259373, 2018 | IC50, µM; call rule not given here
AlphaScreen intf2: AlphaScreen optical interference compounds, counter-screen for MITF inhibitor project, biochemical, triplicate; shares compounds with MITF inh; LysRS AlphaScreen counterscreen, signal interference; inhibition, % at 2.6 µM; hit rate 7.6% among 4,700;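 active = inhibition above a cutoff derived from the DMSO control wells, cut at about 30% in these data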
Active calls of the source: *; · = no result given.

SMILES | TEAD-YAP inh | MITF inh | FBW7 activator | GPR151 activ | MITF confirm | AlphaScreen intf2 | others
O=C1NC(=Nc2ccccc2)S/C1=C/c1cccc([N+](=O)[O-])c1 | 7 | 15 | 0 | 0 | · | ·
O=C(COC(=O)c1cc(O)[nH]c(=O)c1)Nc1cc(C(F)(F)F)ccc1Cl | -1 | 15 | 0 | 2 | · | ·
CCOC(=O)C1CCN(S(=O)(=O)c2ccc(Cl)cc2OC)CC1 | -6 | 59* | 0 | 0 | 17 | 14
FC(F)(F)C1=CC(c2cccs2)=NCCN1 | -3 | 14 | 0 | -1 | · | ·
Nc1cccc(-c2nc3cc(N)ccc3o2)c1 | -34 | -1 | 0 | -4 | · | ·
CCOc1ccc(CN2CCC(N3CCN(C)CC3)CC2)cc1 | -1 | 70* | 0 | -1 | -4 | -7
COc1ccccc1CN1CCN(S(C)(=O)=O)CC1 | 3 | -4 | 1 | 1 | · | ·
CN(Cc1ccccc1)C1CCN(Cc2cccnc2)CC1 | -7 | 72* | 0 | 3 | -3 | -1
O=C(NC1CCCCC1)N1CCN2C(=O)[C@@H]3CCCN3C(=O)[C@H]2C1 | 8 | 82* | 0 | 1 | 71* | -12 | AS interf DR=>6.5
OC(COCc1ccc(Cl)cc1)CN1CCN(CC2CCCO2)CC1 (centres undefined) | -5 | 68* | 0 | 1 | 8 | 12
O=C(CC1CCCC1)N1CCN(c2ccc(-c3ccccn3)nn2)CC1 | -15 | 111* | -1 | -1 | 111* | 101*
Cc1ccc(C2CC(C(F)(F)F)n3nc(C(=O)Nc4ccc(C#N)cc4)cc3N2)cc1 (centres undefined) | -1 | 9 | 0 | 1 | · | ·
CN1CCN(Cc2coc3c(Cl)cc(Cl)cc3c2=O)CC1 | -3 | 64* | 0 | 1 | 0 | 1
CCN(CC)CCNC(=O)Cn1c(C)nc2ccccc21 | -6 | 13 | 0 | 1 | · | ·
c1ccc(C2CCC(N3CCN(C4CCCCCC4)CC3)CC2)cc1 (centres undefined) | -3 | 63* | 0 | -1 | 2 | 15
O=C(CSc1nc2ccccc2o1)Nc1ccccc1Cl | -41 | 3 | 0 | -1 | · | ·
CN1CC(=O)N2CCN(C(=O)c3ccccc3Cl)C[C@@H]2C1=O | 8 | 54* | 1 | 0 | -2 | -4
Cc1n[nH]c(C)c1NC(=O)CN1CCCCCC1 | 0 | 62* | 0 | 1 | 11 | 15
C=CCc1ccc(OC)c(OCc2ccccc2)c1 | 3 | 22 | 0 | -1 | · | ·
O=C(Cc1ccccc1)NC(c1ccco1)c1ccc2cccnc2c1O (centres undefined) | 30 | 30 | -2 | 0 | · | ·
Cc1ccc(NC(=O)CSc2nnc(-c3cccnc3)s2)cc1 | -3 | 8 | 0 | 2 | · | ·
COc1cc(C(=O)N=c2sc3cc4c(cc3n2C)OCO4)cc(OC)c1OC | 6 | 17 | 0 | 1 | · | ·
COc1ccc(-c2cc(C(F)(F)F)nc(S(=O)(=O)CCC(=O)NC(C)C)n2)cc1 | 0 | 4 | 0 | -1 | · | ·
CCN(CC)Cc1ccc(O)c2ncccc12 | 51* | 93* | -1 | -2 | 102* | 100*
Cc1ccc(CN2CCN(CC3CC4C=CC3C4)CC2)cc1 (centres undefined) | 5 | 74* | 0 | 0 | -6 | -2
Cc1ccc(C(=O)C[N+]2=C(N)CCC2)cc1 | -41 | 4 | 0 | 1 | · | ·
Brc1c(OCCN2CCNCC2)ccc2ccccc12 | -11 | 64* | 0 | -3 | 33* | 17 | AS interf DR=>6.5
